Giardia killer – Giardia lamblia killing | hit rate 0.15% among 340,000 | activity change, % at 7.66 µM, hits read low | Giardia lamblia trophozoite viability; in the data active = activity change below about -80%; inconclusive = between about -30% and that limit;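 note: parasites exposed to compound for two days anaerobically before the ATP read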
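Giardia lamblia trophozoites (100 cells/well) were incubated with compounds for 48 h at 37 deg C under anaerobic conditions. Viability was read as ATP content by one-step luminescence after 15-30 min at room temperature.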
Sfp inh – inhibitors of Bacillus subtilis Sfp phosphopantetheinyl transferase. Q9F4F7. Biochemical Sfp PPTase activity, qHTS. Potency, µM, without a hit: largest response in the series, negative = inhibition, hits mostly inhibitors. hit rate 3.5% among 310,000;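 note: the enzyme is Sfp with the accession as filed and its product quenches rhodamine fluorescence; potency is the fitted concentration of half-maximal effect; 0% = enzyme reaction without inhibitor and -100% = no enzyme wells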
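Buffer: 50 mM Hepes-Na pH 7.6, 10 mM MgCl2, 0.01% Nonidet P-40, 0.01% BSA. Enzyme 15 nM, pre-exposed to compound 15 min; substrates then added and fluorescence change tracked over 30 min.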
Coupling enz – counter-screen for Giardia aldolase inhibitors: coupling enzyme system; coupling enzyme system counterscreen, AmpLite Red fluorescence; activity change, negative = inhibition, % at 58.2 µM, hits read low; hit rate 0.67% among 290,000; AID 2472; in the data active = activity change below about -30%
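Compounds tested against the coupling enzymes alone at 57.5 uM final; readout was AmpLite Red fluorescence (525/598 nm) after 20 min at RT.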
ELG1 DNA repair – ELG1-dependent DNA repair inhibition. HEK293T ELG1-luciferase reporter, luminescence, 16 h; DNA damage induced by 5-fluorouridine. Potency, µM (highest dose often 46.1 µM), for inactives: top-dose activity change, negative = inhibition, most hits filed as inhibitors. hit rate 2.3% among 330,000. AID 504467; note: potency is the fitted concentration of half-maximal effect; nearly all actives have a fitted effect of over 55% in size
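DMSO vehicle served as the neutral condition. Each well held 2,000 cells given 5-fluorouridine plus compound; after 16 hr at 37 °C/5% CO2, ONE-Glo was added and luciferase measured 30 min later.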
Active calls of the source: *; ! = not confirmed by another sample. Most compounds without a hit are left out; they make up all but 5.5% or so of the library. Unless noted, calls come from the whole dose curve; as a rule, active = well fitted curve in the direction sought with a large enough effect; inconclusive = small, poorly fitted or top-dose-only effect, or another doubt; inactive = no such curve, though single readings can be large; an effect the other way counts as inactive or inconclusive. Unless noted, % is set by controls: 0 for no effect and ±100 for the full control effect.

What do the screens show for `COc1ccccc1C(=O)NCC(=O)N/N=C/c1cc(Br)ccc1OCc1ccccc1`?
Giardia killer: inconclusive; Sfp inh: 4%; Coupling enz: -8; ELG1 DNA repair: 7.3µM*

How did Cc1nc(SCc2nc3ccccc3[nH]2)c2oc3cc([N+](=O)[O-])ccc3c2n1 do in these assays?
Giardia killer: -1; ELG1 DNA repair: 23µM*

How did O=C1[C@H]2CCC=C[C@H]2[C@H](c2cccc(Br)c2)N1Cc1ccccc1 do in these assays?
Giardia killer: 11; Sfp inh: 112µM*; Coupling enz: 5; ELG1 DNA repair: -2%

What do the screens show for `Cc1cccc(N2CCN(S(=O)(=O)c3ccc(-c4ccc(=O)[nH]n4)o3)CC2)c1C`?
Giardia killer: 5; Sfp inh: 19%; Coupling enz: 0; ELG1 DNA repair: 9%

How did CC(Sc1ccsc1[N+](=O)[O-])C(=O)NCc1ccco1 (stereo not given) do in these assays?
Giardia killer: inconclusive; Sfp inh: 50µM*; Coupling enz: 4; ELG1 DNA repair: 7%

How did O=C(Nc1ccc(Cl)c(S(=O)(=O)N2CCOCC2)c1)c1cc(-c2ccccn2)nc2ccccc12 do in these assays?
Giardia killer: -17; Sfp inh: -2%; Coupling enz: -1; ELG1 DNA repair: 18µM*

What do the screens show for `CCOc1cc(N2CCOCC2)c(OCC)cc1NC(=O)Cc1ccc(OC)c(OC)c1`?
Giardia killer: 8; Sfp inh: -21%; Coupling enz: -41*; ELG1 DNA repair: inconclusive

How did C[C@@](N)(C(=O)O)c1ccc(C(=O)O)cc1 do in these assays?
Sfp inh: 50µM*!; Coupling enz: -5

How did COc1ccc(CCN(Cc2cccs2)S(=O)(=O)c2ccc(S(=O)(=O)N3CCC(C)CC3)cc2)cc1OC do in these assays?
Giardia killer: 10; Sfp inh: 17%; Coupling enz: -2; ELG1 DNA repair: 3%

What do the screens show for `S=c1[nH]nc(CCc2nc3ccccc3[nH]2)n1-c1cccc(Cl)c1`?
Giardia killer: -3; Sfp inh: 50µM*; Coupling enz: 1; ELG1 DNA repair: -17%

How did O=C(NC(=S)Nn1cnnc1)c1ccccc1Br do in these assays?
Giardia killer: -8; Sfp inh: 25µM*; Coupling enz: -2; ELG1 DNA repair: 10%

What do the screens show for `CCOC(=O)c1c(-c2ccc(C)o2)csc1NC(=O)CSc1nncs1`?
Giardia killer: 1; Sfp inh: 7.9µM*; Coupling enz: -20; ELG1 DNA repair: inconclusive

Results for CCOC(=O)c1c(C)[nH]c(C2=NNC(=Nc3ccccc3OC)SC2)c1C ?
Giardia killer: -10; Sfp inh: 79µM*; Coupling enz: -1; ELG1 DNA repair: inconclusive

What do the screens show for `O=C(CNC(=O)c1cc(S(=O)(=O)N2CCCCC2)ccc1N1CCOCC1)Nc1ccc(F)c(F)c1`?
Giardia killer: -11; ELG1 DNA repair: -3%

How did Cc1ccc(C(=O)NC2CCCc3c2cnn3-c2ccc(F)cc2F)cn1 (stereo not given) do in these assays?
Sfp inh: 16%; ELG1 DNA repair: -3%

What do the screens show for `CCOC(=O)C1CCN(C(=O)CNC(=O)c2nn(-c3ccc(OC)c(Cl)c3)c(=O)c3ccccc23)CC1`?
Giardia killer: -1; Sfp inh: 5%; Coupling enz: -1; ELG1 DNA repair: 15µM*

What do the screens show for `CC(Oc1ccccc1)C(=O)Nc1cc(Cl)ccc1-n1cncn1` (stereo not given)?
Giardia killer: -20; ELG1 DNA repair: 25%

Results for Cc1ccc(NC(=O)Cc2ccc(Cl)cc2)cc1S(=O)(=O)N1CCCCCC1 ?
Giardia killer: 9; ELG1 DNA repair: 11µM*

What do the screens show for `O=[N+]([O-])c1ccccc1-c1ccc(CN2CCN(c3ccccc3)CC2)o1`?
Giardia killer: 13; Sfp inh: inconclusive; Coupling enz: -5; ELG1 DNA repair: -9%

How did O=C(CSc1nnc(NC(=O)c2cccc(F)c2)s1)NCC1CCCO1 (stereo not given) do in these assays?
Giardia killer: -12; Sfp inh: 2%; ELG1 DNA repair: inconclusive

How did CCN(CC)S(=O)(=O)c1ccc2oc(C(=O)NCc3ccc(F)cc3)c(C)c2c1 do in these assays?
Giardia killer: -4; Sfp inh: 11%; Coupling enz: -4; ELG1 DNA repair: 12µM*

Results for CC1CCCCC1NC(=O)CSc1ccsc1[N+](=O)[O-] (stereo not given) ?
Giardia killer: inconclusive; Sfp inh: 8%; Coupling enz: 3; ELG1 DNA repair: 10%

How did O=S(=O)(Oc1ccccc1/C=N/n1cnnc1)c1ccccc1 do in these assays?
Giardia killer: 1; Sfp inh: 15%; Coupling enz: -49*; ELG1 DNA repair: -4%

What do the screens show for `CCOc1ccc(N)cc1OC`?
Giardia killer: -15; Sfp inh: 5%; Coupling enz: -33*; ELG1 DNA repair: -7%

What do the screens show for `Cc1onc(-c2ccccc2Cl)c1C(=O)NCc1ccc(F)cc1`?
Giardia killer: 7; Sfp inh: -3%; Coupling enz: -1; ELG1 DNA repair: 2%

What do the screens show for `CCn1cc(S(=O)(=O)Nc2cc(C)ccc2F)cn1`?
Giardia killer: 20; Sfp inh: 17%; ELG1 DNA repair: -5%

What do the screens show for `OCCCCCN=c1cc(-c2ccccc2)oc2ccc(Cl)cc12`?
Giardia killer: 3; Sfp inh: 9%; Coupling enz: 0; ELG1 DNA repair: inconclusive

How did COc1ccc(S(=O)(=O)N2CCOC2CNC(=O)C(=O)NCCc2ccccc2)cc1 (stereo not given) do in these assays?
Giardia killer: 11; Sfp inh: 9%; Coupling enz: -2; ELG1 DNA repair: 21µM*

What do the screens show for `CCCc1cc(NCc2ccccn2)n2nc(C)c(-c3ccccc3)c2n1`?
Giardia killer: 14; Sfp inh: -9%; Coupling enz: -2; ELG1 DNA repair: 21µM*

How did Cc1ccc(NC(=O)c2cccc(NC(=O)/C=C/c3ccco3)c2)cc1C do in these assays?
Giardia killer: -9; Sfp inh: 2%; Coupling enz: -1; ELG1 DNA repair: inconclusive

What do the screens show for `O=C(O)c1nc(NCCc2ccccc2)ncc1Cl`?
Giardia killer: 25; Sfp inh: 8%; Coupling enz: 6; ELG1 DNA repair: -2%

How did CCN(Cc1ccccc1)S(=O)(=O)c1ccc(C(=O)N(CCCN(C)C)c2nc3c(F)cccc3s2)cc1 do in these assays?
Giardia killer: -3; Sfp inh: 79µM*; Coupling enz: -1; ELG1 DNA repair: -6%

How did OC1OC[C@H](O)[C@@H](O)[C@H]1O (stereo not given in full) do in these assays?
Sfp inh: 6%; Coupling enz: 1

Results for Cc1cccc(N2CCN(C(=O)Cc3ccc(-n4c(=O)[nH]c5ccsc5c4=O)cc3)CC2)c1C ?
Giardia killer: -4; Sfp inh: -13%; Coupling enz: 1; ELG1 DNA repair: 18µM*

How did CCOc1ccc(CNC(=S)N/N=C/c2cccnc2)cc1 do in these assays?
Giardia killer: 4; Sfp inh: 26%; Coupling enz: -2; ELG1 DNA repair: inconclusive

What do the screens show for `O=C(c1cccc(F)c1)N1CCC2(CCCN(C(c3ccccc3)c3ccccc3)C2)CC1`?
Sfp inh: inconclusive; Coupling enz: 0
